Screening data from PubChem.
ERG Ets-DNA blk = ERG Ets/DNA interaction inhibition. 0.028% of 370,000 active. fluorescence polarization, His-ERG Ets domain / labelled DNA. P11308. AID 624246. Potency, µM (top dose mostly 76.9 µM), for the others: top-dose FP activity, negative = inhibition, most hits filed as inhibitors; active = well fitted inhibition curve with a large enough effect in the polarisation, with a control signal flat; inconclusive = small, poorly fitted or top-dose-only effect, or effect the other way, or a change in a side signal; inactive = no such curve, though single readings can be large or run the other way; the % refers to the polarisation;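 note: polarization taken with two DNA probes labelled with fluorescein and Texas red; potency is the fitted concentration of half-maximal effect; % of control where 0% means no effect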
Target sequence (P11308 whole entry, looked up, the tested form may be a part): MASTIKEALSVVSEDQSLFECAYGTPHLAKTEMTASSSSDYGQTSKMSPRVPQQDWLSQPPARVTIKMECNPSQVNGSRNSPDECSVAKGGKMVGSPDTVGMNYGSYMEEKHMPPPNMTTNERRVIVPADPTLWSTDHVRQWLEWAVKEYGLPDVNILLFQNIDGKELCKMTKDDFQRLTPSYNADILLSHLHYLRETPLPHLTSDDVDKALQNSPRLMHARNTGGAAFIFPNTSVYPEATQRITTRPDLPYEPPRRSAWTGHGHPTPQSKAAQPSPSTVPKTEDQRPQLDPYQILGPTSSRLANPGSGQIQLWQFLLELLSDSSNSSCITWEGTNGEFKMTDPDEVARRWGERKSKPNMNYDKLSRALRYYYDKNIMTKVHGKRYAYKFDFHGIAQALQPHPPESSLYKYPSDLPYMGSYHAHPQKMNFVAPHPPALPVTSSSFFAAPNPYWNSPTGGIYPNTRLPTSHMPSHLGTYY
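His-tagged ERG Ets domain (1 uM in the protein solution; 300mM KCl, 50mM Tris-HCl, 1mM EDTA, 1mM DTT, pH 7.5) received compound, then a probe mix of 5 nM fluorescein-DNA and 100nM Texas-615-DNA. Fluorescence polarization was read for both dyes.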
a7 integrin act = integrin-mediated muscular dystrophy alleviation activation. alpha7betagal myoblasts, beta-gal FDG fluorescence, 48 h. Potency, µM (highest dose often 38.3 µM), without a hit: top-dose activation, actives largely listed as activators. 0.064% of 350,000 active. AID 624291;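 note: potency is the fitted concentration of half-maximal effect; 100% = response of the positive control SU9516; nearly all actives have a fitted effect of over 60% in size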
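Alpha7betagal+/- myoblasts (passage 13) were plated 16-24 hr, then exposed to compounds (1:260 dilution of DMSO stock) for 48 hours at 37C. After MPER lysis, β-galactosidase reporter activity was read as FDG fluorescence (ex 480/em 540) after 30 minutes.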
TR SRC2 fluor cs = counter-screen for TRb-SRC2 inhibitors: fluorescence interference; TRb/SRC2 Texas Red total fluorescence interference; 0.29% of 280,000 active; Potency, µM (highest dose often 106 µM), without a hit: at the highest dose fluorescence change, negative = quenching; active = well fitted curve in either direction with a large enough effect; inconclusive = small, poorly fitted or top-dose-only effect; note: potency is the fitted concentration of half-maximal effect; % is set by controls: 0 for no effect and ±100 for the full control effect
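Human TRb ligand-binding domain at 0.6 uM with 20 nM Texas Red SRC2 peptide in Tris buffer containing 1 uM T3 and 5% DMSO, incubated with compound 5 h at ambient temperature. Total fluorescence (555/632 nm) calculated as parallel + 2 × perpendicular.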
RGS12 GoLoco inh = RGS12 GoLoco-Gai1 interaction inhibition. P63096. Gai1:RGS12 GoLoco peptide FP, rhodamine, 10 min. Potency, µM (top dose mostly 61.6 µM), without a hit: top-dose activity, negative = inhibition, usual class: inhibitors. 0.44% of 230,000 active; active = well fitted inhibition curve with a large enough effect, not every such curve was filed as active; inactive = no such curve, though single readings can be large or run the other way; note: potency is the fitted concentration of half-maximal effect; % is set by controls: 0 for no effect and ±100 for the full control effect; nearly all actives have a fitted effect of over 30% in size
Target sequence (P63096 whole entry, looked up): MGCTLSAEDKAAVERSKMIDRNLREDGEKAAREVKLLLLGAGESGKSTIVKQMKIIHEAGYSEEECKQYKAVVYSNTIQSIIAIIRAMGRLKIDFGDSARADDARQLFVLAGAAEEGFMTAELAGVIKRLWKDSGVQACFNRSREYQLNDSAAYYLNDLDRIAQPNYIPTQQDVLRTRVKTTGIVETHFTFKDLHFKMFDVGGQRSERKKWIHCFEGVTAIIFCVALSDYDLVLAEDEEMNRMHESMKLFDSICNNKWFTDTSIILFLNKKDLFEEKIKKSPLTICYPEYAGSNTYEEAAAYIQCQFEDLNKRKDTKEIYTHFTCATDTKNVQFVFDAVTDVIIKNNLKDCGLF
CBFb-RUNX1 inh = CBF-beta/RUNX1 interaction disruption. AlphaScreen CBFb-His/RUNX1-biotin binding, biochemical. Potency, µM (highest dose often 59.8 µM), without a hit: top-dose activity, negative = inhibition, most hits filed as inhibitors. 230,000 tested, under 10 active; note: % of control where 0% means no effect
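AlphaScreen proximity signal reports loss of binding between His-tagged CBF-beta and biotin-labelled RUNX1, each at 30 nM. Proteins are pre-associated for 20 minutes, compounds added for 15 minutes, then beads for 90 minutes, all at ambient temperature.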
TRb SRC2 PPI = inhibitors of human thyroid hormone receptor beta-SRC2 interaction; P10828; TRbeta-SRC2 peptide binding, fluorescence polarization; receptor liganded with 1 µM T3; Potency, µM (series often up to 106 µM), for the others: at the highest dose activity change, negative = inhibition, actives largely listed as inhibitors; 0.065% of 280,000 active;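 note: potency is the fitted concentration of half-maximal effect; plate controls were bound peptide for no effect and peptide without receptor for full effect; nearly all actives have a fitted effect of over 50% in size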
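Fluorescence polarization of 20 nM Texas Red SRC2 peptide (20-aa NR interaction domain) bound to 0.6 uM human TRb ligand-binding domain, with 1 uM T3, after 5 hr at ambient temperature; inhibition seen as decreased polarization.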
* = called active by the depositor; ! = a repeat was not active; [ ] = remark or other dose. Sampled rows, rich in hits. Any-hit rate of the full collection: about 0.45%. Unless noted, calls come from the whole dose curve; as a rule, active = well fitted curve in the direction sought with a large enough effect; inconclusive = small, poorly fitted or top-dose-only effect, or another doubt; inactive = no such curve, though single readings can be large; an effect the other way counts as inactive or inconclusive.

What do the screens show for `COc1cccc([C@@H]2Oc3ccc(OC)cc3C(=O)[C@H]2OC(=O)NS(=O)(=O)c2ccc(C)cc2)c1`?
TR SRC2 fluor cs: 0%; RGS12 GoLoco inh: -1%; CBFb-RUNX1 inh: -7%; TRb SRC2 PPI: -3%

What do the screens show for `CCCn1cc(S(=O)(=O)c2cccc(Cl)c2)c(=O)c2cc(F)c(N3CCN(CC)CC3)cc21`?
ERG Ets-DNA blk: 0%; TR SRC2 fluor cs: 112µM*[quencher]; TRb SRC2 PPI: -26%

Results for COc1cccc2c1C(=O)c1c(O)c3c(c(O)c1C2=O)C[C@@](O)(C(=O)CO)C[C@@H]3O[C@H]1C[C@H](N)[C@H](O)[C@H](C)O1 ?
ERG Ets-DNA blk: inconclusive; TR SRC2 fluor cs: 100µM*[fluorescent]; RGS12 GoLoco inh: 2.8µM*; CBFb-RUNX1 inh: 0%; TRb SRC2 PPI: 22µM*!

Results for CC(=O)c1ccc(N2CCN(C(=O)Nc3ccc(C(C)C)cc3)CC2)cc1 ?
ERG Ets-DNA blk: 4%; a7 integrin act: -30%; TR SRC2 fluor cs: 0.032µM*![quencher]; RGS12 GoLoco inh: 0%; CBFb-RUNX1 inh: 6%; TRb SRC2 PPI: -2%

Results for CN(C)/C=N/c1c(C#N)cnn1-c1ccc(F)c(Cl)c1 ?
TR SRC2 fluor cs: -1%; CBFb-RUNX1 inh: inconclusive; TRb SRC2 PPI: -4%

Results for CC(O)(c1ccc(Cl)cc1)c1ccc(Cl)cc1 ?
TR SRC2 fluor cs: 3%; CBFb-RUNX1 inh: inconclusive; TRb SRC2 PPI: -4%

Results for CCOc1ccc(CNC(=O)c2cnc3sc(N4CCOCC4)nn3c2=O)cc1OC ?
ERG Ets-DNA blk: 14%; TR SRC2 fluor cs: 1995µM*[quencher]; TRb SRC2 PPI: inconclusive

What do the screens show for `O=C(O)c1cc2c(cc1S(=O)(=O)O)[C@H]1[C@@H](C3[C@H]2[C@@]2(Cl)C(Cl)=C(Cl)C3(Cl)C2(Cl)Cl)[C@]2(Cl)C(Cl)=C(Cl)C1(Cl)C2(Cl)Cl` (some centres not stated)?
RGS12 GoLoco inh: -21%[14.2 µM]

What do the screens show for `Cc1ccc(-n2c(Cl)c(Cl)nc(Cl)c2=O)cc1`?
ERG Ets-DNA blk: 21%; a7 integrin act: inconclusive; TR SRC2 fluor cs: -2%; RGS12 GoLoco inh: 2µM*; CBFb-RUNX1 inh: 5%; TRb SRC2 PPI: -6%

What do the screens show for `Cc1ccc(-n2cc(C(=O)OCc3ccc(F)c(F)c3)c3ccccc3c2=O)cc1`?
ERG Ets-DNA blk: 14%; TR SRC2 fluor cs: 5%; TRb SRC2 PPI: -2%

Results for CCCn1c2ccccc2c2cnn(CC(=O)Nc3cc(C)c(Cl)cc3OC)c(=O)c21 ?
ERG Ets-DNA blk: -3%; TR SRC2 fluor cs: 20µM*[quencher]; TRb SRC2 PPI: -4%

What do the screens show for `CS[C@@H]1SC[C@H]2C(=O)N(C)C(C(C)C)C(=O)OC[C@@H](NC(=O)c3cnc4ccccc4n3)C(=O)N[C@@H](C)C(=O)N(C)[C@H]1C(=O)N(C)C(C(C)C)C(=O)OC[C@@H](NC(=O)c1cnc3ccccc3n1)C(=O)N[C@@H](C)C(=O)N2C` (some centres not stated)?
TR SRC2 fluor cs: 1%; CBFb-RUNX1 inh: 9%; TRb SRC2 PPI: 5%

How did C/C(=N\OCC(=O)OC(C)C(=O)Nc1ccc(C(N)=O)cc1)c1ccc2c(c1)OCO2 (configuration not stated) do in these assays?
ERG Ets-DNA blk: -2%; a7 integrin act: 4.5µM*

Results for Cn1c(SCC(=O)C(C)(C)C)nnc1-c1ccncc1 ?
ERG Ets-DNA blk: -1%; a7 integrin act: 19%; TR SRC2 fluor cs: -7%; RGS12 GoLoco inh: -3%; CBFb-RUNX1 inh: -29%; TRb SRC2 PPI: -7%

How did O=C(O)c1cccc(CN2C(=O)c3ccccc3C2=O)c1 do in these assays?
ERG Ets-DNA blk: 4%; a7 integrin act: 0%

Results for COc1cc(NS(=O)(=O)c2ccc([N+](=O)[O-])cc2)c2ncccc2c1 ?
TR SRC2 fluor cs: 0%; CBFb-RUNX1 inh: inconclusive; TRb SRC2 PPI: 0%

What do the screens show for `CCOC(=O)C1=C(CN2CCN(c3ccc(OC)cc3)CC2)NC(=O)NC1c1ccc(OC)cc1` (configuration not stated)?
ERG Ets-DNA blk: 3%; TR SRC2 fluor cs: 100µM*[quencher]; TRb SRC2 PPI: -20%

Results for Cc1cccc(C(=O)n2nc(-c3cccnc3)nc2NCc2ccccc2)c1 ?
ERG Ets-DNA blk: 3%; TR SRC2 fluor cs: 0.0089µM*[quencher]; TRb SRC2 PPI: -15%

What do the screens show for `O=[N+]([O-])c1ccc(N2CCN(S(=O)(=O)c3ccccc3)CC2)cc1NCC1CCCO1` (configuration not stated)?
ERG Ets-DNA blk: 3%; a7 integrin act: -5%; TR SRC2 fluor cs: 6%; RGS12 GoLoco inh: 1%; CBFb-RUNX1 inh: -1%; TRb SRC2 PPI: 4%

Results for Cc1cnc(C(=O)Nc2ccc(C)c(S(=O)(=O)N(C)C)c2)cn1 ?
ERG Ets-DNA blk: 0%; a7 integrin act: 17%; TR SRC2 fluor cs: 35µM*[quencher]; RGS12 GoLoco inh: 0%; CBFb-RUNX1 inh: -5%; TRb SRC2 PPI: -17%[53 µM]

What do the screens show for `Cc1ccccc1C1CC(=O)Oc2cc(O)ccc21` (configuration not stated)?
ERG Ets-DNA blk: 71%; a7 integrin act: 25%; TR SRC2 fluor cs: 100µM*[fluorescent]; RGS12 GoLoco inh: -11%[88.7 µM]; CBFb-RUNX1 inh: 5%[89.1 µM]; TRb SRC2 PPI: inconclusive

How did CSC(=[SH+])N=N/C(=C1/C=CC=CN1)c1ccccn1.[Cu][Br] do in these assays?
RGS12 GoLoco inh: -13%[14.2 µM]

How did O=C(OCCOCCOC(=O)c1ccccc1)c1ccccc1 do in these assays?
TR SRC2 fluor cs: 4%[201 µM]; TRb SRC2 PPI: 10%[201 µM]

How did Cc1nc(SCC(=O)Nc2ccc(C)c(Cl)c2)cc(-c2ccccc2)n1 do in these assays?
ERG Ets-DNA blk: -1%; TR SRC2 fluor cs: 4%; TRb SRC2 PPI: 2%

Results for O=C(/C=C\c1ccc(O)c(O)c1)O[C@@H](Cc1ccc(O)c(O)c1)C(=O)O ?
TR SRC2 fluor cs: -4%; RGS12 GoLoco inh: 10µM*; CBFb-RUNX1 inh: -21%[21.7 µM]; TRb SRC2 PPI: -5%

Results for Cc1nn(C)c2c1c(C(F)(F)F)cc(=O)n2C(C)C(=O)NCc1ccccc1Cl (configuration not stated) ?
ERG Ets-DNA blk: 4%; TR SRC2 fluor cs: 316µM*[quencher]; TRb SRC2 PPI: -21%

Results for COc1ccc(-c2noc(CSc3nnc(-c4ccncc4)n3-c3ccc(OC)cc3)n2)cc1 ?
ERG Ets-DNA blk: -2%; TR SRC2 fluor cs: 0.25µM*[quencher]; TRb SRC2 PPI: inconclusive
